# A selection: hits, their analogues and other compounds. The true share with any hit is near 5.8%.
# 12-LOX inh: ALOX12 (human) lipoxygenase inhibition. Potency, µM (top dose mostly 108 µM), actives largely listed as inhibitors. AID 1671190. P18054. purified 12hLO, xylenol orange hydroperoxide absorbance. 580,000 compounds, 1.1% hits
# Target sequence (P18054 whole entry, looked up): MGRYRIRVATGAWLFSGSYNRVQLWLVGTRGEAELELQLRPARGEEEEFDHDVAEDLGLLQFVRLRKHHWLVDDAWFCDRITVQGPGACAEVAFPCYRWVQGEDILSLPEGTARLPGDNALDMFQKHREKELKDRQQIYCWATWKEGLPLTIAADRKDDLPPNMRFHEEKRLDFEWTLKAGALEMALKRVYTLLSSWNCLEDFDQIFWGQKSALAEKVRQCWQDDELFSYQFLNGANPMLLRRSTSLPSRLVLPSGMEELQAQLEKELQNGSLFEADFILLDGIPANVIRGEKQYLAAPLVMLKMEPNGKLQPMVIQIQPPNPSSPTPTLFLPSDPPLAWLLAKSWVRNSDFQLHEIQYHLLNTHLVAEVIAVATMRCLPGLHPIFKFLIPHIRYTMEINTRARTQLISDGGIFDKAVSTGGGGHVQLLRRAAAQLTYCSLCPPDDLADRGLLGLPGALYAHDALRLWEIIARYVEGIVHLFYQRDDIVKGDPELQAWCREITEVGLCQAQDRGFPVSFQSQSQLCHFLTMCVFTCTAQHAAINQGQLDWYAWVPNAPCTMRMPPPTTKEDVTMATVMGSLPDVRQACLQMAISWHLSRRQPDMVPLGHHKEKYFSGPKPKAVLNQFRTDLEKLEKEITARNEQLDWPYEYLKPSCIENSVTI
#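 Purified human 12hLO (150 nM final) in 25 mM Hepes, 0.01% Triton X-100, pH 7.0 was preincubated 15 min at room temperature with compound. Then 40 uM arachidonic acid was added, 30 min. Hydroperoxide was read by Fe-XO absorbance ratio 573/405 nm.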
# SW480 rereplic: DNA re-replication induction in SW480 cells | SW480 DNA re-replication, Hoechst DNA content imaging, 48 h | Potency, µM (highest dose often 46.1 µM), usual class: activators | 340,000 compounds, 1.8% hits; further: nearly all actives have a fitted effect of over 55% in size
#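 Image-based DNA-content assay: after two days of treatment, nuclei were labelled with the DNA dye Hoechst and imaged, and hits were compounds raising the count of nuclei showing high fluorescence intensity.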
# KB-V1 cytotox: kills drug-selected multidrug resistant KB-V1 cells; KB-V1 MDR cells viability, CellTiter-Glo, 72 h; Potency, µM (series often up to 46.1 µM), most hits filed as cytotoxic; 400,000 compounds, 3.4% hits; AID 1347076; further: nearly all actives have a fitted effect of over 60% in size
#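 In this primary screen, KB-V1 cells overexpressing P-gp are incubated with library compounds (lowest to highest concentration) for 72 h at 37 degrees C before a luminescent ATP viability read.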
# KB-3-1 cytotox: KB-3-1 parental cell cytotoxicity. KB-3-1 viability, CellTiter-Glo ATP luminescence, 72 h. Potency, µM (top dose mostly 46.1 µM), usual class: cytotoxic. 400,000 compounds, 1.4% hits. AID 1347075; further: nearly all actives have a fitted effect of over 60% in size
#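 KB-3-1 cells, DMEM (no phenol red) + 10% FBS; compound by pin transfer, 72 h, 37 °C. Readout: CellTiter-Glo luminescence after 10 min. Data normalized, curve-fitted.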
# PINK1 modulator: modulators of PINK1 expression; PINK1 immunofluorescence, high-content cytometry, 24 h; Potency, µM (titrated, usually from 76.6 µM), most hits filed as activators; 410,000 compounds, 0.2% hits; active means well fitted activation curve with a large enough effect; inconclusive means small, poorly fitted or top-dose-only effect; cell line not stated here; further: nearly all actives have a fitted effect of over 65% in size
#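 Measures PINK1 amount and localization on or inside mitochondria by immunofluorescence. Stable cells get compounds at 5 concentrations for 24 hours before fixation and staining; CCCP controls included.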
# MCF10A rereplic: DNA re-replication induction in MCF 10a cells; MCF 10A DNA re-replication, Hoechst nuclear intensity, 48 h; Potency, µM (top dose mostly 46.1 µM), hits mostly activators; 350,000 compounds, 2.9% hits; further: nearly all actives have a fitted effect of over 50% in size
# Numbers stand for hits; - = inactive; ? = inconclusive; . = not tested or not shown; ! = not active in a repeat; [ ] = dose if it differs, or a comment. Unless noted, the call rests on the fitted dose curve; in most records, active means well fitted curve in the direction sought with a large enough effect; inconclusive means small, poorly fitted or top-dose-only effect, or another doubt; inactive means no such curve, though single readings can be large; an effect the other way counts as inactive or inconclusive.
SMILES,12-LOX inh,SW480 rereplic,KB-V1 cytotox,KB-3-1 cytotox,PINK1 modulator,MCF10A rereplic
COc1ccc(NC(=O)c2oc3ccccc3c2C)c(OC)c1,-,-,21µM,?,-,-
O=S(=O)(NC1CCSc2c(F)cccc21)c1ccc(F)cc1 (centres undefined),-,.,.,.,.,.
Cc1ccc2[nH]cc(CCNC(=O)c3cccc(F)c3)c2c1,-,.,.,.,.,.
C=CCn1c(C)cc(C(=O)COc2ccc(C)nc2[N+](=O)[O-])c1C,-,?,?,?,-,?
Nc1ccc2c(c1)COc1ccccc1O2,-,-,18µM,-,-,-
COc1ccc(-c2ccc(C(c3c(C)[nH][nH]c3=O)c3c(C)[nH][nH]c3=O)o2)c([N+](=O)[O-])c1,-,?,?,?,-,21µM
Oc1ccc(/C=C/c2ccnc3ccccc23)cc1,?,-,-,?,-,21µM
NNC(=O)c1cc2c(s1)-c1cc(Cl)ccc1SC2,-,29µM,-,?,-,21µM
CCOC(=O)CNC(=S)N(Cc1ccccc1F)C1CCCCC1,-,?,?,-,-,-
Cc1ccc(NC(=S)NC(=O)c2c(-c3ccccc3Cl)noc2C)cc1,?,-,21µM,-,-,-
CC(C)c1nnc2ccc(N3CCC(C(=O)Nc4ccc5c(c4)OCO5)CC3)nn12,-,.,.,.,.,.
COC(=O)c1ccc(NCc2c(O)ccc(O)c2Br)cc1Cl,0.89µM,?,-,-,-,?
COc1ccc(C)cc1NC(=O)Nc1ccc2c(c1)CCC2,-,-,-,-,-,23.1µM
CC1CC(C)CN(C(=S)Nc2ccc(OC(F)F)cc2)C1 (centres undefined),-,-,21µM,-,-,-
COc1ccc(CCNC(=O)C2CC(c3ccc(C(F)(F)F)cc3)=NO2)cc1 (centres undefined),-,-,-,-,-,-
CS(=O)(=O)c1ccc(C(=O)OCC(=O)N2CCN(CCC3CCCCC3)CC2)cc1[N+](=O)[O-],-,.,23µM,6.5µM,-,.
CCSc1nn(CC(=O)Nc2ccc(C(=O)OC)cc2)c(N)c1S(=O)(=O)c1ccc(C)cc1,-,.,-,-,-,.
COc1cccc(CNC(=O)Cn2cccc2C(=O)c2ccccc2)c1,-,.,.,.,-,.
Cc1ccc(NC(=O)[C@@H](C)NC(=O)[C@@H]2Cc3ccccc3CN2)cc1,-,-,-,-,-,-
COc1ccc(OCCn2c(NC(=O)c3ccc(OC)cc3)nc3ccccc32)cc1,-,.,?,?,-,.
CC(=O)C1=C(C)N(Cc2ccc(Cl)cc2)C(=S)NC1c1ccccc1 (centres undefined),45µM,.,.,.,.,.
CSc1nc(-c2ccc(N(C)C)cc2)c(C#N)c(=O)n1C,-,7.3µM,-,-,?,12µM
COc1ccc([C@H]2C[C@@H](n3cc(-c4ccc(F)cc4)nn3)[C@H](O)CN2CC2CCCCC2)cc1,?,.,20.6µM,?,-,.
Cc1ccc(-c2cc(NC=O)c3ncc(-c4cnn(C)c4)n3c2)cc1,?,.,5.8µM,10.3µM,-,.
COc1ccccc1Nc1nc(N)nc(-c2oc3ccccc3c2C)n1,-,7.31µM,-,-,.,?
SMILES,12-LOX inh,SW480 rereplic,KB-V1 cytotox,KB-3-1 cytotox,PINK1 modulator,MCF10A rereplic
CCCn1nc(NC(=O)c2cccs2)c2cc3cc(C)ccc3nc21,?,21µM,?,-,-,18µM
Cc1oncc1-c1csc(-c2ccccc2)n1,-,-,?,-,-,-
O=C1N=C(N2CCN(c3ccccc3)CC2)SC1Cc1ccccc1 (centres undefined),-,-,16µM,-,-,-
Cc1ccc(CNC2CC3CCC2(C)C3(C)C)s1 (centres undefined),-,.,.,.,.,.
CC(=O)Nc1cc(-c2ccc(CO)cc2)cn2c(-c3ccc(F)c(Cl)c3)cnc12,35µM,.,-,-,-,.
Cc1sc2ncnc(SCC(=O)N3CCC(c4noc5ccc(F)cc45)CC3)c2c1C,-,-,10µM,-,-,-
COc1ccc(/C=N/Nc2cn[nH]c(=O)c2Cl)cc1,-,-,?,7.31µM,-,?
CC(C)Cc1cc(C(=O)Nc2sc3c(c2C#N)CCC3)no1,?,-,-,-,-,-
CC1(C)Cc2cccc(OCC(=O)NCCc3ccccc3)c2O1,-,-,?,-,-,-
CCOCCn1c(N2CCN(Cc3ccc(C)cc3)CC2)nc2c1c(=O)[nH]c(=O)n2C,-,.,.,.,.,.
COc1ccc(CN(C)C(=O)c2ccc3oc(C)cc3c2)c2cccnc12,-,.,.,.,.,.
O=C(O)c1ccccc1NS(=O)(=O)c1ccc(N/N=C/c2c(-c3ccccc3)[nH]c3ccccc23)c([N+](=O)[O-])c1,12.6µM,.,.,.,.,.
CC(C)Cc1cc(C(=O)Nc2sc3c(c2C#N)CCCC3)no1,-,-,-,-,-,-
COc1ccc(S(=O)(=O)N2CCCCCC2)cc1N(C)S(=O)(=O)c1ccc(Cl)cc1,-,-,21µM,-,-,-
COc1ccc(OC)c(NC(=O)Nc2cccc(-c3ccc(N4CCCCC4)nn3)c2)c1,-,.,.,.,.,.
CCOC(=O)N1CCC(NC(=O)C2CCN(C(=O)c3cc4oc(C)cc4n3Cc3c(F)cccc3Cl)CC2)CC1,-,-,-,?,-,-
Cc1ccc(N2CC(c3nnc(NC(=O)c4ccc(NC(=O)C(C)C)cc4)s3)CC2=O)cc1Cl (centres undefined),-,.,.,.,.,.
O=C(NCC(c1cccs1)N1CCOCC1)c1ccccc1NS(=O)(=O)c1cccc([N+](=O)[O-])c1 (centres undefined),?,-,?,-,-,-
CCOc1ccccc1OCCNC1CCCC1,?,23µM,-,-,-,?
CC(=O)N1CCN(CC(O)COc2ccc(Br)cc2)CC1 (centres undefined),0.355µM,-,-,-,-,-
CONC(=O)CCN1C(=O)CSc2ccccc21,-,.,.,.,.,.
Nc1[nH]n2c(=O)c3c(nc2c1N=Nc1ccccc1)CCCC3,-,-,13µM,12µM,-,?
Cc1nn(CC(=O)Nc2ccc(O)cc2)c(=O)c2ccccc12,-,.,.,.,.,.
COc1cc(C(=O)Nc2nc3ccc(S(C)(=O)=O)cc3s2)cc(OC)c1C,?,18µM,-,-,-,-
CN(Cc1ccccc1)S(=O)(=O)c1cn(C)c(=O)n(C)c1=O,-,.,.,.,.,.
SMILES,12-LOX inh,SW480 rereplic,KB-V1 cytotox,KB-3-1 cytotox,PINK1 modulator,MCF10A rereplic
COc1ccc2c(c1)O[C@@H](c1ccc3c(c1)OCO3)[C@H](OC(=O)Nc1cc(OC)c(OC)c(OC)c1)C2=O,.,16.4µM,.,.,.,3.66µM
COc1ccc(/C=C/c2ccccn2)cc1,.,.,-,23.1µM,.,.
O=C(CCn1cnc2ccccc21)N/N=C/c1ccc(O)cc1,-,-,-,-,-,-
CC(=O)NS(=O)(=O)c1ccc(NC(=O)c2cc3c(=O)n4ccccc4nc3s2)cc1,-,?,-,-,-,?
Cc1ccc(N=c2oc3cc(O)ccc3cc2C(N)=O)cc1,-,16µM,-,-,-,9.2µM
CC[n+]1ccccc1/C=C/c1ccc(N(C)C)cc1,?,-,-,1.3µM,?,?

# Bioassay records from PubChem.
